Data on 22 compounds can be found in PubChem BioAssay.

For test [1], the system named is XIP peptide (Xip251-270) binding. As to the kind of experiment: XIP fragment 251-270 binding compounds – biochemical, small-molecule microarray, fluorescence 635/667 nm, 0.1 µg/mL protein, primary screen (AID 1182). As to conditions: fluorescent protein binding, 635 nm, higher = more signal, called active from +8 up or from −8 down.
The subject of test [2] is XIP peptide (Xip251-270). As to the kind of experiment: compounds binding XIP fragment 251-270 – biochemical, small-molecule microarray, fluorescence 635/667 nm, 0.5 µg/mL protein, primary screen (AID 1183). As to conditions: fluorescence 635 nm, higher = more signal.
A short description of test [3]: blood-stage malaria parasite viability loss – strain 3D7, DAPI fluorescence, 100 nL, primary screen (AID 1184).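 Further: parasites grown inside human red blood cells in medium with human serum.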 The conditions noted are these: P. falciparum 3D7 growth, 3 d, higher = more signal.
The target of test [4] is Homeobox protein Hox-A13 (Mus musculus) (UniProt Q62424). As to the kind of experiment: disruptors of Hoxa13 oligonucleotide interaction – biochemical, fluorescence polarization, labeled oligonucleotide, primary screen (AID 1185). The conditions noted are these: Hoxa13:DNA binding, 15 min, higher = more signal, called active from +8 up or from −8 down. For orientation: Polarisation of emitted light reports the rotation of a fluorescent probe.

A short description of test [5]: blockers of DNA damage checkpoint Chk1 activation – imaging, HeLa, hydroxyurea, phospho-Chk1 antibody, percent positive cells, primary screen (AID 1186). The conditions noted are these: hydroxyurea-induced phospho-Chk1 immunofluorescence imaging, higher = more signal.
The nature of test [6]: blockers of DNA damage checkpoint Chk1 activation – imaging, HeLa, hydroxyurea, phospho-Chk1 nuclear intensity, primary screen (AID 1187). The conditions noted are these: hydroxyurea-induced phospho-Chk1 immunofluorescence imaging, higher = more signal.

Structures are written as SMILES. Calls of active or inactive are those of the source. Unless noted, how the calls were made is not given here.

Sequence of Homeobox protein Hox-A13 (Mus musculus) (Q62424 whole entry, looked up): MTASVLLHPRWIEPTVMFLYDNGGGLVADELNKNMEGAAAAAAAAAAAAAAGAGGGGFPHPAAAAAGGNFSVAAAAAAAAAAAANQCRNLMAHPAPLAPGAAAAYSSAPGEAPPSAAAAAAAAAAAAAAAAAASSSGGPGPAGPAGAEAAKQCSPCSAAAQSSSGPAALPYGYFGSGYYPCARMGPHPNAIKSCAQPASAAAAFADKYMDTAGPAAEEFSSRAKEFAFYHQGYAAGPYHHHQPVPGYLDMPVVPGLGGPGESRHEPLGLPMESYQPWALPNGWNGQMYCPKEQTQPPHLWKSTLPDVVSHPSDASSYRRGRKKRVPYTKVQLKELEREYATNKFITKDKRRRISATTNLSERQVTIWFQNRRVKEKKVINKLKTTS

In the case of `O=C1O[C@H](c2ccccc2)[C@H](c2ccccc2)N2[C@H]1[C@@H](C(=O)N1CCN(c3ncccn3)CC1)[C@]1(C(=O)Nc3ccccc31)[C@H]2c1ccc(O)cc1`, the values for the composite z-score in test [1] and in test [2] were 0.0016 (inactive) and 0.458, respectively. The z-score in test [3] was -0.976; in test [4] it was -1.2 (inactive); in test [5], 0.746 (inactive); in test [6], 1.46 (inactive).
For the compound `CCCCC(=C=CC[C@@H](O)c1cccc(OCCO)c1)CCO`, the composite z-score in test [1] was -0.0509 (inactive); in test [2], 0.106. The z-score in test [3] is -0.0161; in test [4] it was -2.25 (inactive); in test [5], -0.875 (inactive); in test [6], -0.341 (inactive).
`CCOC(=O)C1=CC[C@@H](c2ccccc2Cl)N(S(=O)(=O)c2ccc(C)cc2)[C@H]1c1cccc(OC)c1`: the composite z-score in test [1] was 0.211 (inactive); in test [2], 0.246. Moreover, the z-score in test [3] is -0.794; in test [4], -1.18 (inactive); in test [5] it was 0.0932 (inactive); in test [6], -0.553 (inactive).
Consider `CCCC=C(CCC)[C@@H](NC(=O)c1ccco1)c1ccc(C(=O)OC)cc1`, for which the composite z-score in test [1] was 0.192 (inactive); in test [2], 0.585. Besides, the z-score in test [3] is -0.465; in test [4] it was -1.4 (inactive); in test [5] it was -0.125 (inactive); in test [6], -0.17 (inactive).
For the compound `C=C(/C(=C/C[C@@H](OC(C)=O)c1ccccc1OCCO)c1cc(C(=O)OC)ccc1OC)C(C)C`, the results for the composite z-score in test [1] and in test [2] were 0.988 (inactive) and 0.839, respectively. The z-score in test [3] is -2.8; in test [4] it was -4.71 (inactive); in test [5], 0.689 (inactive); in test [6], 0.766 (inactive).
In the case of `COCCCN1C(=O)[C@@]2(Cc3ccccc31)c1ccccc1C(=O)N(Cc1ccccc1OC)[C@H]2c1ccc(CO)cc1`, the composite z-score in test [1] is -0.184 (inactive); in test [2], 0.0806. Besides, the z-score was 0.861 in test [3], -2.34 (inactive) in test [4], 0.177 (inactive) in test [5] and 0.217 (inactive) in test [6].
On to `C=CCC(OC(C)=O)[C@@H]1[C@@H](N(Cc2ccc(-c3ccccc3)cc2)C(=O)c2ccc(C)cc2)c2cc(OCCCO)ccc2N1C(=O)c1ccc2ccccc2c1` (some centres not stated), for which the figures for the composite z-score in test [1] and in test [2] were -0.654 (inactive) and -0.354, respectively. Moreover, the z-score in test [3] is -1.26; in test [4] it was -0.819 (inactive); in test [5], -0.363 (inactive); in test [6], -0.221 (inactive).
Take `C=CCOC(=O)[C@H]1[C@@H]2C(=O)O[C@@H](c3ccccc3)[C@@H](c3ccccc3)N2[C@@H](c2ccc(OCCOC(=O)[C@H]3C[C@H]4C(=O)NCC(=O)N4[C@H]3c3ccc(O)cc3)cc2)[C@]12C(=O)Nc1ccc(I)cc12`: the composite z-score is -0.256 (inactive) in test [1] and 0.7 in test [2]. The z-score in test [3] is -1.83; in test [4], 2.46 (inactive); in test [5], -1.06 (inactive); in test [6], -1.08 (inactive).
With `CCCC[C@H]1OB(O)C[C@H]2C1=C(COC)C[C@H]1C(=O)C=CC(=O)[C@H]12`, the figures for the composite z-score in test [1] and in test [2] were 0.473 (inactive) and 0.407, respectively. The z-score in test [3] is -1.09; in test [4], -6.74 (inactive); in test [5] it was -0.591 (inactive); in test [6], -0.434 (inactive).
Consider `O=C1OCCC/C=C\[C@H]2OC34C=CCN(Cc5ccccc5)C(=O)[C@H]3N(CCCCCO)C(=O)[C@@H]4C12` (some centres not stated), for which the composite z-score is 0.105 (inactive) in test [1] and -0.6 in test [2]. In addition, the z-score in test [3] is 0.259; in test [4], -5.04 (inactive); in test [5], -0.312 (inactive); in test [6], 0.249 (inactive).
Turning to `Cc1ccc(S(=O)(=O)N2[C@@H](c3ccccc3)C(C(=O)O)=CC[C@H]2c2ccc(C#N)cc2)cc1`, the composite z-score was 0.556 (inactive) in test [1] and 0.848 in test [2]. Also, the z-score was -1.26 in test [3], -6.06 (inactive) in test [4], 0.0247 (inactive) in test [5] and -0.206 (inactive) in test [6].
Regarding `CC(C)=CCN(C(=O)C#Cc1ccccc1)[C@H](CO)c1ccccc1`, the composite z-score in test [1] is -0.415 (inactive); in test [2] it was -0.0445. Also, the z-score in test [3] was -1.83; in test [4] it was -7.52 (inactive); in test [5], -0.956 (inactive); in test [6], -0.6 (inactive).
For `C[C@]1(C(=O)NCC(F)(F)F)c2ccccc2C(=O)N(Cc2ccc(OC(F)(F)F)cc2)[C@H]1c1ccc(CO)cc1`, the composite z-score in test [1] was 0.102 (inactive); in test [2] it was 0.564. Besides, the z-score is -0.231 in test [3], -3.96 (inactive) in test [4], 0.01 (inactive) in test [5] and -0.125 (inactive) in test [6].
Turning to `CN(C)CCCNC(=O)[C@@H]1c2ccccc2C(=O)N(C2Cc3ccccc3C2)[C@H]1c1ccc(CO)cc1`, the composite z-score in test [1] was -0.233 (inactive); in test [2], 0.677. In addition, the z-score in test [3] is -1.09; in test [4], 0.84 (inactive); in test [5], -0.765 (inactive); in test [6] it was -0.961 (inactive).
With `CC(C)C(=C=CC[C@@H](O)c1ccc(OCCO)cc1)CCO`, the composite z-score in test [1] was 0.308 (inactive); in test [2] it was 0.222. Moreover, the z-score is -2.09 in test [3], -2.38 (inactive) in test [4], -0.201 (inactive) in test [5] and 1.37 (inactive) in test [6].
On to `C[N+](C)(C)CCCCCCNC(=O)[C@H]1C[C@H]2C(=O)NCC(=O)N2[C@H]1c1cccc(OCCO)c1`, for which the composite z-score in test [1] was 1.32 (inactive); in test [2] it was 0.695. Further, the z-score is 0.138 in test [3], -3.97 (inactive) in test [4], 0.145 (inactive) in test [5] and 0.136 (inactive) in test [6].
In the case of `CCCC[C@@H]1C[C@H]1[C@@H](NC(=O)Cc1ccccc1)c1ccc(Cl)cc1`, the composite z-score in test [1] is 0.155 (inactive); in test [2], 0.503. Besides, the z-score in test [3] was -0.0042; in test [4], -2.08 (inactive); in test [5], -0.114 (inactive); in test [6] it was -0.588 (inactive).
With `COCCOC(=O)N1C(=O)[C@@]2(c3cc(C#CCNC(N)=O)ccc31)[C@H](C(=O)NC[C@H](O)c1ccccc1)[C@H]1C(=O)O[C@H](c3ccccc3)[C@H](c3ccccc3)N1[C@@H]2c1ccc(OCCO)cc1`, the results for the composite z-score in test [1] and in test [2] were 0.561 (inactive) and 0.785, respectively. The z-score in test [3] was -0.188; in test [4] it was -1.46 (inactive); in test [5], -0.214 (inactive); in test [6] it was -0.23 (inactive).
With `C=CCNC(=O)[C@H]1[C@@H]2C(=O)O[C@@H](c3ccccc3)[C@@H](c3ccccc3)N2[C@@H](c2ccc(O)cc2)[C@]12C(=O)Nc1ccc(C#CC3=CCCCC3)cc12`, the composite z-score in test [1] is 0.542 (inactive); in test [2], 0.785. In addition, the z-score in test [3] is -0.51; in test [4], 0.771 (inactive); in test [5], -0.354 (inactive); in test [6], -0.217 (inactive).
For `Cc1ccc(S[C@]2(C(=O)NCC(F)(F)F)CC(=O)N(C3CCCCC3)[C@@H]2c2ccc(CO)cc2)cc1`, the composite z-score in test [1] is 0.23 (inactive); in test [2], 0.201. For the same compound, the z-score in test [3] is -0.703; in test [4] it was -3.04 (inactive); in test [5] it was -0.418 (inactive); in test [6], -0.25 (inactive).
Turning to `CC(C)C[C@@H]1NC(=O)C([C@@H](C)OCc2ccccc2)NC(=O)[C@@]23C(=O)N[C@@H](Cc4ccccc4)C2[C@H](C)[C@@]2(C)O[C@H]2C3/C=C/CC/C=C/CNC1=O` (some centres not stated), the composite z-score was -0.0755 (inactive) in test [1] and 0.677 in test [2]. The z-score in test [3] is -3.08; in test [4], -6.51 (inactive); in test [5] it was -0.799 (inactive); in test [6], -0.574 (inactive).
Turning to `COc1ccc([Si](C)(C)[C@H]2[C@H](CCn3cc([C@H](O)c4ccccc4)nn3)O[C@@]3(C(=O)N(C)c4c(Br)cc(C)cc43)[C@@H]2C)cc1`, the composite z-score in test [1] was 0.424 (inactive); in test [2] it was 0.586. The z-score in test [3] is -2.41; in test [4], -2.54 (inactive); in test [5] it was -0.66 (inactive); in test [6] it was -0.0953 (inactive).
